An excerpt weighted towards active compounds, which were near 19% of everything screened.
HT1080 IDH1KD tx – toxicity to HT-1080 IDH1 knockdown cells (counter line) | HT-1080 IDH1 knockdown viability, ATP luminescence, 48 h | actives 2% (n = 360,000) | AID 686971 | Potency, µM (doses to about 46.1 µM), most hits filed as cytotoxic
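Cytotoxicity counter-line: IDH1KD HT-1080, 48 h, CellTiter-Glo. Curves classed by r2, magnitude and activity.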
DT40 TDP1 CPT – DT40-hTDP1 cell growth loss with CPT; chicken DT40 Tdp1-/-;hTDP1 cells + 20 nM CPT, ATP luminescence, 48 h; Potency, µM (series often up to 46.2 µM), hits mostly inhibitors; actives 12% (n = 420,000); AID 686979; further: nearly all actives have a fitted effect of over 55% in size
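Cell growth measured by CellTiter-Glo luminescence after a minimum 48 h, 37 C compound exposure with 20 nM CPT in Tdp1-knockout DT40 cells stably expressing hTDP1, seeded 400/well; qHTS titration format.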
HT1080-NT tox – kills 2HG-producing HT-1080-NT fibrosarcoma cells; HT-1080-NT fibrosarcoma viability, CellTiter-Glo ATP luminescence, 48 h; Potency, µM (highest dose often 46.1 µM), actives largely listed as cytotoxic; actives 1.6% (n = 360,000); AID 686970;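 further: NT is the 2HG producing partner of a matched IDH1 knockdown line; nearly all actives have a fitted effect of over 55% in size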
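Read-out is CellTiter-Glo luminescence after 10 minutes at room temperature, following 48 hours' compound treatment of HT-1080-NT cells (750 cells/well, RPMI, 5% FBS, 37 degrees C).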
TDP1 cell noCPT – qHTS for Inhibitors of human tyrosyl-DNA phosphodiesterase 1 (TDP1): qHTS in cells in absence of CPT | Potency, µM (series often up to 46.2 µM), hits mostly inhibitors | actives 15% (n = 420,000) | DT40 Tdp1-/- hTDP1 cells, no CPT, ATP luminescence, 48 h; further: nearly all actives have a fitted effect of over 55% in size
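Luminescent ATP content (CellTiter-Glo) served as the growth readout. Knockout chicken DT40 cells expressing human TDP1 were exposed to compounds without camptothecin for a minimum 48 hr at 37 °C.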
IL1B secr inh – inhibitors of inflammasome signaling (IL-1 beta secretion). actives 4.7% (n = 360,000). THP-1 LPS/ATP IL-1B secretion, AlphaLISA, 16 h; active compounds read low. activity change, % at 57.5 µM; in the data active means activity change below about -50%; inconclusive means mostly about -30% to -49%
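THP-1 cells pretreated 1 hr with compounds (up to 57.5 uM final), then stimulated with LPS (250 ng/mL final) plus ATP (1.25 mM final); secreted IL-1B measured by AlphaLISA after 16 hr, decreased signal indicating inhibition.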
Hits are given with their value; - = inactive; ? = inconclusive; . = no result shown; [ ] = remark or other dose. Unless noted, the call rests on the fitted dose curve; in most records, active means well fitted curve in the direction sought with a large enough effect; inconclusive means small, poorly fitted or top-dose-only effect, or another doubt; inactive means no such curve, though single readings can be large; an effect the other way counts as inactive or inconclusive.

SMILES	HT1080 IDH1KD tx	DT40 TDP1 CPT	HT1080-NT tox	TDP1 cell noCPT	IL1B secr inh
O=C(Nc1ccc(Cl)cn1)c1ccccc1SCc1ccccc1	-	-	-	-	-
COc1cccc(N2CC(NC(=O)Cc3cccs3)CC2=O)c1 (stereo unspecified)	.	-	.	-	.
COc1c(C)cc(NS(=O)(=O)c2ccc3c(c2)OCCO3)cc1C	.	9.2µM	.	2.6µM	.
CCC(=O)N1CCCN(S(=O)(=O)c2ccc(C)cc2)C1c1ccc(OC)cc1 (stereo unspecified)	-	-	-	14.6µM	-
CCOc1ccccc1NC(=O)CN(c1ccc(OC)c(OC)c1)S(=O)(=O)c1ccc(C)cc1	-	?	-	?	-
COc1ccc(-c2csc(-c3ccc(O)cc3)n2)cc1	1.6µM	7.3µM	5.2µM	6.5µM	-
O=C(CNS(=O)(=O)/C=C/c1ccccc1)OCC(=O)N1CCC(Cc2ccccc2)CC1	-	-	-	-	-84
COCC1CCCN(Cc2ccc3c(c2)CN(C(=O)c2ccc(-n4cccn4)cc2)CCO3)C1 (stereo unspecified)	.	-[9.04 µM]	.	-	.
CCOC(=O)C(NC(=O)c1ccccc1OCC)(Nc1ncccn1)C(F)(F)F (stereo unspecified)	-	?	-	?	-
Cc1ccc(-c2cnc3c(c2)C(=O)N([C@H](C)CO)C[C@H](C)[C@@H](CN(C)Cc2ccccc2F)O3)cc1	-	?	-	?	-
O=C(O)c1ccc(-c2nc(-c3ccccc3Cl)cs2)cc1	-	-	-	-	-
CCCCCCCN1CCN=C1Nc1ccccc1	-	23.1µM	-	25.9µM	?
CC(=C(CCOP(=O)(O)O)SC(=O)c1ccccc1)N(C=O)Cc1cnc(C)nc1N	.	-	.	-	.
O=C(N/N=C/c1sc(N2CCOCC2)nc1-c1ccccc1)c1ccc(O)cc1	-	?	-	?	-
CC(NC(=O)C1CCN(C(=O)Nc2ccccc2)CC1)c1ccccc1 (stereo unspecified)	-	-	-	-	-
CCCC1NC(=O)c2cc3ccccc3cc2-n2c1nc1cc(Cl)ccc1c2=O (stereo unspecified)	-	?	-	?	-
CC(C)=CCC[C@H](C)C[C@@H]1Cc2[nH][nH]c(=O)c2[C@H](c2ccc(F)cc2)O1	-	?	-	20.6µM	-
Cc1cccc(COC[C@H](Cc2ccccc2)N2CCN(C(=O)c3cccc(C)c3)CCC2=O)c1	?	?	?	?	-
COc1cc(/C=N/NC(=O)c2cccs2)ccc1OCc1ccccc1	-	-	-	-	-
OC(CN1CCOCC1)CN(c1ccccc1)c1ccccc1 (stereo unspecified)	-	?	-	12µM	-
CCCNc1nc(NCc2ccccc2OC)c2cnn(C)c2n1	.	15µM	.	13µM	.
Cc1cccc(CN2C(=O)N/C(=C/c3ccc(C)s3)C2=O)c1	?	21µM	-	16µM	-
COC(=O)Cn1c(CN2CCN(c3ccccc3F)CC2)nc2c1c(=O)n(C)c(=O)n2C	-	5.8µM	-	8.2µM	-
Cc1nnc(SCC(=O)Nc2nc(-c3ccccc3)cs2)n1N	-	-	-[9.24 µM]	-	-
CC(=O)Nc1ccc(S(=O)(=O)Oc2ccc(N3C(=O)C4CCCCC4C3=O)cc2)cc1 (stereo unspecified)	-	16.4µM	-	18.4µM	-
SMILES	HT1080 IDH1KD tx	DT40 TDP1 CPT	HT1080-NT tox	TDP1 cell noCPT	IL1B secr inh
Cc1c(OCC(=O)NC2CCN(Cc3ccccc3)CC2)ccc2c3c(c(=O)oc12)CCC3	-	16.4µM	-	?	-
O=C(Nc1nc(-c2ccccc2)cs1)C1CCCCN1S(=O)(=O)c1ccc(Cl)cc1 (stereo unspecified)	?	?	?	?	-
Oc1ccc2ccccc2c1CN1CCOCC1	-	-	-	-	-
CC(=O)c1ccc(NS(=O)(=O)c2ccc3[nH]c4c(c3c2)CCCC4)cc1	.	-	.	-	.
COc1ccc(CNC(=O)C2CCCN(c3ncnc4c3nc3n4CCCCC3)C2)cc1 (stereo unspecified)	-	18µM	-	?	-
Cc1[nH]n2c(=O)cc(C(C)(C)C)nc2c1-c1ccccc1	?	4.61µM	-	5.17µM	-
